# PNC inhibitor = inhibitors of perinucleolar compartment assembly. PC3M PTB-GFP, PNC prevalence imaging, 16 h; stronger effect = lower value. activity change (PNC), negative = inhibition, % at 10 µM. 140,000 compounds, 3.1% hits. AID 2417;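 active = readout at or below -70, meaning at least 70% loss of cells showing the perinucleolar compartment, a nuclear body marking cancer cells; inconclusive = readout between -30 and a set limit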;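 also: plate controls were DMSO wells for no effect and camptothecin positive control wells for full effect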
#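 PC3M cells stably expressing PTB-GFP, 750–1000 cells/well, treated 16 h at 37 °C with compound (23 nl of library stock), in duplicate. After paraformaldehyde fixation and Hoechst stain, imaged at 20x; PNC prevalence scored by image analysis.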
# HPGD block = HPGD (human) dehydrogenase inhibition; P15428; purified HPGD, NADH fluorescence kinetic, PGE2 substrate; Potency, µM, for inactives: at the highest dose activity change, negative = inhibition, hits mostly inhibitors; 150,000 compounds, 4.3% hits; also: potency is read from the fitted curve at half-maximal effect
# Target sequence (P15428 whole entry, looked up): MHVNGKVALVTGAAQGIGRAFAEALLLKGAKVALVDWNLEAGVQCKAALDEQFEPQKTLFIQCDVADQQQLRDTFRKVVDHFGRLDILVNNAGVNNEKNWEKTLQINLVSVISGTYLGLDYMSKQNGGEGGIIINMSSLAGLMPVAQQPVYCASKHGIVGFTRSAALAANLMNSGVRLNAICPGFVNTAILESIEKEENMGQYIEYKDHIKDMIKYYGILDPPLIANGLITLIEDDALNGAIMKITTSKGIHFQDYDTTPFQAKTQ
#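 20 nM HPGD preincubated 15 min at room temperature with compound in 50 mM Tris-HCl pH 8, 0.01% Tween 20. Started with 1 mM NAD+ and 30 uM prostaglandin E2; NADH fluorescence (360/450 nm) read 5 times over 30-s intervals, last minus first.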
# ALDH1A1 block = inhibitors of human aldehyde dehydrogenase 1A1 | P00352 | Purified ALDH1A1, NADH fluorescence, propionaldehyde substrate | Potency, µM (titrated, usually from 75.3 µM), inactives show at the top dose activity, negative = inhibition, actives largely listed as inhibitors | 220,000 compounds, 7.3% hits | AID 1030;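 also: potency is read from the fitted curve at half-maximal effect; plate controls were no enzyme wells and a reference inhibitor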
# Starred values were filed as active, the others as inactive; ? = inconclusive; . = not tested or not shown; [ ] = dose if it differs, or a comment. Sampled rows, rich in hits. Any-hit rate of the full collection: about 11%. Unless noted, calls follow the shape of the dose curve; as a rule, active = well fitted inhibition curve with a large enough effect (not every such curve was filed as active); inconclusive = small, poorly fitted or top-dose-only effect, or another doubt; inactive = no such curve, though single readings can be large or run the other way. Unless noted, % is scaled to controls: 0 for no effect and ±100 for the full control effect.
SMILES,PNC inhibitor,HPGD block,ALDH1A1 block
CC(=O)c1sc(NC(=O)c2ccco2)nc1-c1ccccc1,3,11µM*,2%
COc1ccc(/C=C2\OC(=S)N(C)C2=O)cc1,1,-9%,20µM*
Cc1ccc(C2=NN(C(=O)C3CCCO3)C(c3ccco3)C2)cc1 (stereo not drawn),.,.,-3%
CCn1c(COc2ccc(=O)n(-c3ccccc3)n2)nnc1SC,.,.,-1%
CC(C)(C)n1ncc2c(=O)n(Cc3c(F)cccc3Cl)cnc21,-10,-15%,-9%
O=C(COC(=O)/C=C/c1ccccc1Cl)NCCc1ccc(Cl)cc1Cl,4,-29%,1%
COc1ccc(S(=O)(=O)n2nc(C)cc2C)c(C)c1C,-22,-8%,5%
Cn1nnc2ccccc2c1=O,.,.,8%
COC(=O)c1csc(C(=O)c2c[nH]c3ccccc23)n1,.,-13%,-2%
CC1(C)CC(=O)C2=C(C1)OC(N)=C(C#N)C2c1ccc[nH]1 (stereo not drawn),.,.,-10%
FC(F)(F)c1ccccc1-c1cc(N2CCNCC2)ncn1,.,-5%,-12%
CC1(C)CC(=O)C(C=NCC2CCN(C(=O)Nc3ccccc3)CC2)=C(O)C1,.,-12%,?
COc1ccc(N2C(=O)CCC(C(=O)NCCCN3CCC(C)CC3)C2c2ccc(OC)c(OC)c2)cc1 (stereo not drawn),.,.,-4%
Cc1ccc(S(=O)(=O)N2CCC(=O)N(C(COCc3ccc(Cl)cc3)Cc3ccccc3)CC2)cc1 (stereo not drawn),37,-6%,?
COc1ccc(CN2C(=O)C(O)(CC(=O)c3c(C)n[nH]c3C)c3ccccc32)cc1OC (stereo not drawn),?,-4%,3.5µM*
N#CC(C#N)=C1C=CC=CN1/C(=C\c1ccco1)C(=O)c1ccc(Cl)cc1,?,20µM*,-7%
CCCC(=O)OC(=O)CCC,.,-10%,?
Fc1ccc(NCc2nnc(SCc3nnc(-c4ccccc4)o3)n2CC2CCCO2)cc1 (stereo not drawn),?,-6%,-8%
COc1cccc(CC(=O)N2CCc3nc(-c4ccc(OC)cc4C)c4c(c3C2)CO[C@@H](c2ccccc2)C4)c1,.,-11%,4µM*
O=C(NN=C1CCC(c2ccccc2)CC1)c1cc2c(s1)CCCC2 (stereo not drawn),-6,-10%,7.9µM*
O=C1CCC/C1=C/Nc1ccc2c(c1)OCO2,?,-12%,?
COc1cc(/C=N/NC(=O)Cc2cccs2)c([N+](=O)[O-])cc1OC,55,-12%,?
Cc1ccc(CNC(=O)c2ccc(Br)o2)cc1,25,3.2µM*,16µM*
N#C/C(C(=O)N1CCOCC1)=c1/s/c(=C\c2ccccn2)c(=O)n1-c1ccccc1,.,.,-1%
COc1ccc(N/C(C)=C2/C(=O)C(=O)N(CCO)C2c2ccc(Br)cc2)cc1 (stereo not drawn),37,-1%,?
SMILES,PNC inhibitor,HPGD block,ALDH1A1 block
CC(=O)O[C@]1(C(C)=O)CC[C@H]2[C@@H]3C=C(Cl)C4=CC(=O)CC[C@]4(C)[C@H]3CC[C@@]21C,-1,-7%,?
O=S(=O)(NC1=NCCC1)c1cccc(NS(=O)(=O)c2ccc(OC(F)(F)F)cc2)c1,-19,-10%,1%
Cc1ccc2[nH]c(=O)c(CN(CC3CCCO3)C(=S)NCc3ccco3)cc2c1 (stereo not drawn),-3,-8%,?
COc1ccc(OC)c(C(=O)CSc2nnc(Cc3cccs3)n2C)c1,?,-21%,22µM*
COc1ccc(NC(=O)N2CCC3(CC2)CCN(C(=O)c2cccc(F)c2)CC3)cc1,.,0%,-6%
Cc1sc2ncnc(SCC(=O)NCC(C)C)c2c1C,27,16µM*,-2%
c1ccc2c(c1)nc(-c1ccncc1)n1nnnc21,14,-11%,9%
CC1(C)CC(=O)C/C(=N/NC(=O)CCCOc2ccc(Cl)cc2Cl)C1,41,-8%,1%
CN1CCCC[C@@H]1CCN1CCCCC1,.,0%,12%[13.5 µM]
Cc1[nH][nH]c(=O)c1C(c1cc([N+](=O)[O-])ccc1O)c1c(C)[nH][nH]c1=O,-22,-11%,-3%
CNc1nc(C)c(C(=O)OCc2ccccc2)s1,-8,-17%,-13%
CSc1ccccc1C(=O)Nc1ccc2c(c1)OCO2,.,.,1%
COc1cc(C)nc(OCCNS(=O)(=O)c2cc(C)ccc2C)n1,31,-5%,21%
COc1ccc(C(=O)C(CN2CCCC2)c2ccccc2)cc1 (stereo not drawn),-16,-8%,25µM*
CCOC1=NN(c2ncc(C(F)(F)F)cc2Cl)C(=O)/C1=C/N(C)C,.,.,1%
COc1ccc(-c2cc3c(=O)n(CC(=O)NC4CCN(Cc5ccccc5)CC4)ncn3n2)cc1,-90*,-12%,6%
COc1cccc(CNc2ccc(N3CCC(C)CC3)cc2)c1OC,-18,-6%,13µM*
CN(CC(=O)Nn1cnnc1)S(=O)(=O)c1ccccc1,37,1%,7%
CCC1(c2ccc(Cl)cc2)NC(=S)N(c2ccccc2)N1 (stereo not drawn),-10,-17%,13µM*
N[C@H](C(=O)O)[C@H](O)C(=O)O,.,-14%,9%
COc1cccc(Oc2cn[nH]c2-c2ccc(O)cc2O)c1,-86*,-22%,?
C/C(=N/NC(=O)CSc1nc2ccccc2n1C)c1ccncc1,.,.,10µM*
CC(=O)NC1C(=O)N=C(SCC(=O)NCc2ccccc2)NC1=O (stereo not drawn),-100*,-9%,?
CC(=O)Nc1ccc(S(=O)(=O)NCC(=O)OC(C)c2ccccc2Cl)cc1 (stereo not drawn),-10,-10%,?
COc1ccc(S(=O)(=O)Nc2ccc(Cl)cn2)c(C)c1C,22,-30%,13µM*
SMILES,PNC inhibitor,HPGD block,ALDH1A1 block
O=C(COc1ncnc2scc(-c3ccc(Cl)cc3)c12)NCc1ccco1,25,-16%,-6%
CC(C)(C)c1ccc(C(=O)CC(Sc2ccc(Cl)cc2)C(=O)O)cc1 (stereo not drawn),.,.,2.5µM*
S=C(Nc1ccccc1)Nc1nccs1,.,-30%,?
CCCCC(=O)Nc1sc2c(c1-c1nc3ccccc3s1)CCN(C(C)=O)C2,-28,-20%,25µM*
C=CCNC(=O)/C(C#N)=C\c1cc(Cl)c(O)c(OCC)c1,-28,-27%,?
Cc1ccc(CN2CCN(Cc3cccn3-c3nccs3)CC2CCO)cc1 (stereo not drawn),.,.,16%
NC(=O)Oc1cccc(OC(N)=O)c1,.,.,9%
CCCC/S(CC1CC1(Cl)Cl)=N\S(=O)(=O)c1ccc(C)cc1 (stereo not drawn),-8,-6%,?
Cc1nn(CC(=O)Nc2ccc(Cl)c(S(=O)(=O)N(C)C)c2)c(C)c1[N+](=O)[O-],44,-9%,0%

# Screens: PubChem, National Center for Advancing Translational Sciences (NCATS)
